# Data published in PubChem BioAssay (Tox21).
# Values without a mark were called inactive. Results filed as inconclusive are left out. Where a call stands in place of a potency, no number is given. Activity calls are given as the source filed them. Unless noted, calls follow the shape of the dose curve; as a rule, active = well fitted curve in the direction sought with a large enough effect in the repeat runs; inconclusive = weak or mixed curves; inactive = no such curve, though single readings can be large; an effect the other way counts as inactive or inconclusive.
# How the values were obtained:
# [1] = A CellTox Green Cytotoxicity Assay to monitor cytotoxicity in HEK293 cells - 32 hour (AID 1224881); also: nearly all actives have a fitted effect of over 40% in size
# In short: (§1)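 HEK293 cells premixed with CellTox Green dye were seeded at 600 cells/well and left 5 h at 37 C/5% CO2 before pin transfer of 23 nL compound in DMSO. Fluorescence from dye bound to dead-cell DNA was read during 40 h treatment.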
# [2] = A CellTox Green Cytotoxicity Assay to monitor cytotoxicity in HepG2 cells - 0 hour (AID 1224882); also: nearly all actives have a fitted effect of over 35% in size
# In short: (§2)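 HepG2 cells were seeded together with the CellTox Green dye at 600 cells/well, left 5 h at 37 C/5% CO2, then given compounds in DMSO. Fluorescence from dye bound to dead-cell DNA was read repeatedly over 40 h of treatment at 37 C.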
# [3] = A CellTox Green Cytotoxicity Assay to monitor cytotoxicity in HEK293 cells - 8 hour (AID 1224884); also: nearly all actives have a fitted effect of over 35% in size
# In short: as §1
# [4] = qHTS RealTime-Glo MT Cell Viability Assay in HepG2 cells - 16 hour (AID 1224885); also: nearly all actives have a fitted effect of over 50% in size
# In short: (§3)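 Tox21 10K library screened in qHTS format on HepG2 cells carrying RealTime-Glo reagents. Compounds were added after a 5 h preincubation, and the luminescent signal from continuous culture was measured repeatedly during 40 h treatment.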
# [5] = qHTS RealTime-Glo MT Cell Viability Assay in HEK293 cells - 24 hour (AID 1224886); also: top concentration of the series differs between compounds; nearly all actives have a fitted effect of over 50% in size
# In short: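 Luminescence generated by NanoLuc from substrate produced by living HEK293 cells served as the viability signal. Each value reflects the reading at its stated time point during continuous 40 h compound exposure at 37 C.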
# [6] = qHTS RealTime-Glo MT Cell Viability Assay in HEK293 cells - 8 hour (AID 1224887); also: nearly all actives have a fitted effect of over 50% in size; also: potency is read from the fitted curve at half-maximal effect
# In short: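 HEK293 cells mixed with RealTime-Glo reagents (NanoLuc plus cell-permeant prosubstrate) at 600 cells/well, preincubated 5 h at 37 C/5% CO2, then given 23 nL compound in DMSO. Nonlytic luminescence from viable cells was read at 0, 8, 16, 24, 32 and 40 h.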
# [7] = A CellTox Green Cytotoxicity Assay to monitor cytotoxicity in HEK293 cells - 16 hour (AID 1224888); also: nearly all actives have a fitted effect of over 35% in size
# In short: as §1
# [8] = qHTS RealTime-Glo MT Cell Viability Assay in HepG2 cells - 0 hour (AID 1224889); also: nearly all actives have a fitted effect of over 50% in size; also: potency is read from the fitted curve at half-maximal effect
# In short: as §3
# [9] = A CellTox Green Cytotoxicity Assay to monitor cytotoxicity in HepG2 cells - 8 hour (AID 1224890); also: nearly all actives have a fitted effect of over 45% in size
# In short: as §2
# [10] = qHTS assay to identify small molecule antagonists of the estrogen receptor alpha (ER-alpha) signaling pathway using the BG1 cell line in the presence of 0.1 nM 17-beta-estradiol - cell viability counter screen (AID 1259241); also: nearly all actives have a fitted effect of over 40% in size
# In short: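 VM7Luc4E2 cells (endogenous full-length ER-alpha, 4xERE-luciferase), cultured 5 days in charcoal-stripped serum, exposed to compounds with 0.1 nM 17beta-estradiol (final) for 22 hr at 37C. Viability read in same wells as live-cell protease fluorescence after 30 min.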
# [11] = qHTS assay to identify small molecule antagonists of the androgen receptor (AR) signaling pathway using the MDA cell line in the presence of 0.5 nM R1881 - cell viability counter screen (AID 1259242); also: nearly all actives have a fitted effect of over 45% in size
# In short: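 MDA-kb2 cells (human breast carcinoma, stably carrying MMTV-luciferase reporter) were exposed to compounds with 0.5 nM R1881 (final) for 16 hr at 37C, 0% CO2; viability then read as live-cell protease fluorescence (CellTiter-Fluor, 30 min) in the same wells.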
# [12] = qHTS assay to identify small molecule HDAC inhibitors (AID 1259364); also: nearly all actives have a fitted effect of over 45% in size; also: potency is read from the fitted curve at half-maximal effect
# In short: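 Wild-type HCT-116 cells were plated overnight, exposed to compounds for 2 h at 37 °C, then given HDAC-Glo class I/II luminogenic reagent for 30 min at room temperature before luminescence was read.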
# [13] = qHTS assay to identify small molecule HDAC inhibitors - cell viability counter screen (AID 1259365)
# In short: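 Wild-type HCT-116 cells, 1,500/well, cultured overnight, then compound-treated 2 h at 37 C. Viability measured as ATP luminescence with CellTiter-Glo after 30 min at room temperature.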
# [14] = qHTS assay to identify small molecule antagonists of the sonic hedgehog signaling (Shh) pathway - cell viability counter screen (AID 1259367); also: nearly all actives have a fitted effect of over 55% in size
# In short: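 Using CellTiter-Fluor, viability of Gli1-Luc reporter 3T3 cells is read by fluorescence in the wells used for the Shh luciferase assay. Treatment lasts 23 hr with conditioned medium, then reagent 1 hr at 37C.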
# [15] = target: Androgen receptor (Homo sapiens) (UniProt P10275); assay: qHTS assay to identify small molecule antagonists of the androgen receptor (AR) signaling pathway using the MDA cell line in the presence of 0.5 nM R1881 (AID 1259243); also: nearly all actives have a fitted effect of over 50% in size
# In short: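 MDA-kb2 human breast carcinoma cells carrying an MMTV-luciferase reporter (AR- and GR-responsive) were plated, rested 5 hr at 37C, dosed with compounds, then stimulated with 0.5 nM R1881 (final) for 16 hr; luminescence was read after ONE-Glo.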
# [16] = qHTS assay to identify small molecule agonists of the sonic hedgehog signaling (Shh) pathway - cell viability counter screen (AID 1259366); also: nearly all actives have a fitted effect of over 50% in size
# In short: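 NIH/3T3-derived Gli1-Luc reporter cells, 2,000 per well, received compound after 4 h and were treated about 23 h at 37C. Viability measured in the same wells by CellTiter-Fluor fluorescence after 1 h.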
# [17] = qHTS assay to identify small molecule agonists of the sonic hedgehog signaling (Shh) pathway (AID 1259368; calls by dose curve; also: series mostly up to about 92 µM; nearly all actives have a fitted effect of over 15% in size)
# In short: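 NIH/3T3-derived 3T3Gli1-Luc cells carrying a stably integrated Gli1 response element–firefly luciferase reporter were plated, left 4 hr at 37 C, then given compounds in DMSO for 24 hr. Luminescence was read 30 min after adding luciferase reagent.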
# [18] = target: Estrogen receptor (Homo sapiens) (UniProt P03372); assay: qHTS assay to identify small molecule antagonists of the estrogen receptor alpha (ER-alpha) signaling pathway using the BG1 cell line in the presence of 0.1 nM 17-beta-estradiol (AID 1259244); also: nearly all actives have a fitted effect of over 50% in size
# In short: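 VM7Luc4E2 cells (endogenous full-length ER-alpha, stable 4xERE-luciferase) were grown 5 days in phenol red-free medium with charcoal-stripped FBS, then exposed 22 h at 37C to compounds plus 0.1 nM (final) 17beta-estradiol; ONE-Glo luminescence read-out.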
# [19] = qHTS assay to identify small molecule phospholipidosis (PLD) inducers (AID 1259344; active = well fitted curve in the direction sought with a large enough effect; an effect the other way counts as inactive or inconclusive)
# In short: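 Fluorescent phospholipid staining (LipidTOX Red) measured by automated microscopy in fixed HepG2 cells after 24 h treatment; nuclei counterstained with Hoechst 33342; amiodarone as reference inducer.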
# [20] = A CellTox Green Cytotoxicity Assay to monitor cytotoxicity in HepG2 cells - 32 hour (AID 1224883); also: nearly all actives have a fitted effect of over 50% in size
# In short: as §2
# Estrogen receptor (Homo sapiens), sequence (P03372 whole entry, looked up): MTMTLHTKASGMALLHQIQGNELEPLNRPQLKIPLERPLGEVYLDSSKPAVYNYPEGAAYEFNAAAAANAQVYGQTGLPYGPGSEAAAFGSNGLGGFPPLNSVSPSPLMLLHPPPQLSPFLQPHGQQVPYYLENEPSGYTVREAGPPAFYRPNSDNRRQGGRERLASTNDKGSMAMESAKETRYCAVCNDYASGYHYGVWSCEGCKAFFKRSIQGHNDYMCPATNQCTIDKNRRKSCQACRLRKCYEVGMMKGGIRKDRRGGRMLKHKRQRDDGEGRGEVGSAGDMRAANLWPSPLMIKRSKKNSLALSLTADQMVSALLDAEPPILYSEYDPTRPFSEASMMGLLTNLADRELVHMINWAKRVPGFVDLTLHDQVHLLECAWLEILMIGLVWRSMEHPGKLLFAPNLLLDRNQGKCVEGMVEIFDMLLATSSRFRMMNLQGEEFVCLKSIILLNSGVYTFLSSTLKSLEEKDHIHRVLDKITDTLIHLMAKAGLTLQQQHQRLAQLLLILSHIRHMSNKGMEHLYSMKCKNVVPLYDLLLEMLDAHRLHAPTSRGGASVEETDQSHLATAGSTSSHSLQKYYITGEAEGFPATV
# Androgen receptor (Homo sapiens), sequence (P10275 whole entry, looked up): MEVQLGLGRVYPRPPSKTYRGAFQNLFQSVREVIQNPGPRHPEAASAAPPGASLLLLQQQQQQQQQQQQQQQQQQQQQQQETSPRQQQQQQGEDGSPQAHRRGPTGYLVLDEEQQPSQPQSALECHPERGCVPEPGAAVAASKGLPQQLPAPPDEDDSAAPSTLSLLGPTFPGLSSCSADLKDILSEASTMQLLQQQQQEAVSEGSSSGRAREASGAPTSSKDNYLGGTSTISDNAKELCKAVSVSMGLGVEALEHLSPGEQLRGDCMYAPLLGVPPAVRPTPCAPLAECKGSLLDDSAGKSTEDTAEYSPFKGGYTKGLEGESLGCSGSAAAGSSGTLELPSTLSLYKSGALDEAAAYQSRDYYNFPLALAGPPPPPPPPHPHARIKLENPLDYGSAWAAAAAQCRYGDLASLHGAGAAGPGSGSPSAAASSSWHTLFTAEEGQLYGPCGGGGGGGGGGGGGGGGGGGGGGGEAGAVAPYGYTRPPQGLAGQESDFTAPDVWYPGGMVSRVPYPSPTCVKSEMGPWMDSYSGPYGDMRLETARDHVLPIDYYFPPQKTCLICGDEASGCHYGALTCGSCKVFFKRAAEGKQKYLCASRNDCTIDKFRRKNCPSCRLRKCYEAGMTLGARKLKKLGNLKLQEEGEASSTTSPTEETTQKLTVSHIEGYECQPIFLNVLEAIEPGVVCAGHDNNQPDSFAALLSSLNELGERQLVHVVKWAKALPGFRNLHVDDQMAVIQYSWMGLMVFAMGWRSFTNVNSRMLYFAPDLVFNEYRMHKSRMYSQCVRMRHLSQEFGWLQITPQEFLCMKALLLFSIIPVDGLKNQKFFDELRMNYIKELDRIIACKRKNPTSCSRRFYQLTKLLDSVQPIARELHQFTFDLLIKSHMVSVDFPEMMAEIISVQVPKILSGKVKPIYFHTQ
structure (smiles),measurement,setting,value
CCN(C=O)CC,outcome,[1],inactive
same,Potency,[2],inactive
same,outcome,[3],inactive
same,outcome,[4],inactive
same,Potency,[5],inactive
same,Potency,[6],inactive
same,outcome,[7],inactive
same,Potency,[8],inactive
same,outcome,[9],inactive
same,outcome,[10],inactive
same,outcome,[11],inactive
same,Potency,[12],inactive
same,outcome,[13],inactive
same,Potency,[14],inactive
Cc1coc2ccccc2c1=O,outcome,[1],inactive
same,Potency,[2],inactive
same,outcome,[3],inactive
same,outcome,[4],inactive
same,Potency,[5],inactive
same,Potency,[6],inactive
same,Potency,[8],inactive
same,outcome,[9],inactive
same,outcome,[10],inactive
same,outcome,[11],inactive
same,Potency,[15],inactive
same,Potency,[12],inactive
same,outcome,[13],inactive
same,Potency,[16],inactive
same,outcome,[17],inactive
C[N+](C)(CCOc1ccccc1)Cc1cccs1,outcome,[1],inactive
same,Potency,[2],inactive
same,outcome,[3],inactive
same,outcome,[4],inactive
same,Potency,[5],inactive
same,Potency,[6],inactive
same,Potency,[8],inactive
same,outcome,[9],inactive
same,outcome,[10],inactive
same,outcome,[11],inactive
same,Potency,[15],inactive
same,Potency,[12],inactive
same,outcome,[13],inactive
same,Potency,[16],inactive
same,Potency,[14],inactive
same,outcome,[17],inactive
COC(=O)C1=C(C)NC(C)=C(C(=O)OC(C)C)C1c1cccc2nonc12 (centres undefined),outcome,[1],inactive
same,Potency,[2],inactive
same,outcome,[3],inactive
same,outcome,[7],inactive
same,Potency,[8],1.07 µM (active)
same,outcome,[9],inactive
same,outcome,[10],inactive
same,outcome,[11],inactive
same,Potency,[12],inactive
same,outcome,[13],inactive
same,outcome,[17],inactive
CC(=O)Nc1ccc(OCC(O)CNC(C)C)cc1 (centres undefined),outcome,[1],inactive
same,Potency,[2],inactive
same,outcome,[3],inactive
same,outcome,[4],inactive
same,Potency,[5],inactive
same,outcome,[7],inactive
same,Potency,[8],inactive
same,outcome,[9],inactive
same,outcome,[10],inactive
same,outcome,[11],inactive
same,Potency,[12],inactive
same,outcome,[13],inactive
same,Potency,[14],inactive
Cc1ccc(C(=O)c2ccc(CC(=O)O)n2C)cc1,outcome,[1],inactive
same,outcome,[3],inactive
same,outcome,[4],inactive
same,Potency,[5],inactive
same,Potency,[6],inactive
same,outcome,[7],inactive
same,Potency,[8],inactive
same,outcome,[10],inactive
same,outcome,[11],inactive
same,Potency,[15],inactive
same,outcome,[18],inactive
same,outcome,[19],inactive
same,outcome,[13],inactive
same,Potency,[14],inactive
CC1CCC(CO)CC1 (centres undefined),Potency,[2],inactive
same,Potency,[20],inactive
same,outcome,[3],inactive
same,outcome,[4],inactive
same,Potency,[5],inactive
same,Potency,[6],inactive
same,outcome,[7],inactive
same,Potency,[8],inactive
same,outcome,[9],inactive
same,outcome,[10],inactive
same,outcome,[11],inactive
same,Potency,[15],inactive
same,outcome,[18],inactive
same,Potency,[12],inactive
same,outcome,[13],inactive
same,Potency,[16],inactive
CCOC(=O)C(=O)CCCCCCl,outcome,[1],inactive
same,Potency,[2],inactive
same,outcome,[3],inactive
same,outcome,[4],inactive
same,Potency,[6],inactive
same,outcome,[7],inactive
same,Potency,[8],inactive
same,outcome,[9],inactive
same,outcome,[10],inactive
same,outcome,[11],inactive
same,Potency,[15],inactive
same,outcome,[18],inactive
same,Potency,[12],inactive
same,outcome,[13],inactive
same,Potency,[16],inactive
same,outcome,[17],inactive
CC(=O)NC(=O)c1ccccc1O,Potency,[2],inactive
same,Potency,[20],inactive
same,outcome,[3],inactive
same,outcome,[4],inactive
same,Potency,[5],inactive
same,Potency,[6],inactive
same,outcome,[7],inactive
same,Potency,[8],inactive
same,outcome,[9],inactive
same,outcome,[10],inactive
same,outcome,[11],inactive
same,outcome,[18],inactive
same,Potency,[12],inactive
same,outcome,[13],inactive
same,Potency,[16],inactive
same,Potency,[14],inactive
same,outcome,[17],inactive
CCN1C=CN(C)C1C (centres undefined),outcome,[1],inactive
same,Potency,[2],inactive
same,outcome,[3],inactive
same,outcome,[4],inactive
same,Potency,[5],inactive
same,Potency,[6],inactive
same,Potency,[8],inactive
same,outcome,[9],inactive
same,outcome,[10],inactive
same,outcome,[11],inactive
same,outcome,[18],inactive
same,Potency,[12],inactive
same,outcome,[13],inactive
same,Potency,[14],inactive
same,outcome,[17],inactive
Cc1nc(C2CCCCC2)c(-c2ccc(S(N)(=O)=O)c(F)c2)o1,outcome,[1],inactive
same,Potency,[20],inactive
same,outcome,[3],inactive
same,outcome,[7],inactive
same,Potency,[8],inactive
same,outcome,[9],inactive
same,outcome,[10],inactive
same,outcome,[11],inactive
same,Potency,[12],inactive
same,outcome,[13],inactive
same,Potency,[14],inactive
same,outcome,[17],inactive
O=C1c2ccccc2C(=O)c2cc(O)ccc21,outcome,[1],inactive
same,Potency,[2],inactive
same,outcome,[3],inactive
same,outcome,[4],inactive
same,Potency,[6],55 µM (active)
same,outcome,[7],inactive
same,Potency,[8],inactive
same,outcome,[9],inactive
same,outcome,[10],inactive
same,outcome,[11],inactive
same,Potency,[12],7.7 µM (active)
same,outcome,[13],inactive
same,Potency,[16],inactive
same,Potency,[14],inactive
same,outcome,[17],inactive
CCCCS(=O)(=O)N[C@@H](Cc1ccc(OCCCCC2CCNCC2)cc1)C(=O)O,Potency,[2],inactive
same,Potency,[20],inactive
same,outcome,[3],inactive
same,outcome,[4],inactive
same,Potency,[5],inactive
same,Potency,[6],inactive
same,outcome,[7],inactive
same,Potency,[8],inactive
same,outcome,[9],inactive
same,outcome,[10],inactive
same,outcome,[11],inactive
same,Potency,[15],inactive
same,outcome,[18],inactive
same,PLD induction,[19],-2.88% [at 1.53 µM]
same,Potency,[12],inactive
same,outcome,[13],inactive
same,Potency,[16],inactive
same,Potency,[14],inactive
same,outcome,[17],inactive
NC(=O)N[C@@H](CCC(=O)O)C(=O)O,outcome,[1],inactive
same,Potency,[20],inactive
same,outcome,[3],inactive
same,outcome,[4],inactive
same,Potency,[5],inactive
same,Potency,[6],inactive
same,Potency,[8],inactive
same,outcome,[9],inactive
same,outcome,[10],inactive
same,outcome,[11],inactive
same,outcome,[19],inactive
same,Potency,[12],inactive
same,outcome,[13],inactive
same,Potency,[16],inactive
same,Potency,[14],inactive
same,outcome,[17],inactive
COc1c(N2CCNC(C)C2)c(F)cc2c(=O)c(C(=O)O)cn(C3CC3)c12 (centres undefined),outcome,[1],inactive
same,Potency,[2],inactive
same,outcome,[3],inactive
same,outcome,[4],inactive
same,Potency,[5],inactive
same,Potency,[6],inactive
same,outcome,[7],inactive
same,Potency,[8],inactive
same,outcome,[9],inactive
same,outcome,[10],inactive
same,outcome,[11],inactive
same,Potency,[12],inactive
same,outcome,[13],inactive
same,Potency,[16],inactive
same,outcome,[17],inactive
CC(=O)c1ccc2ccccc2c1,outcome,[1],inactive
same,Potency,[2],inactive
same,outcome,[3],inactive
same,outcome,[4],inactive
same,Potency,[5],inactive
same,Potency,[6],inactive
same,Potency,[8],inactive
same,outcome,[10],inactive
same,outcome,[11],inactive
same,outcome,[18],inactive
same,Potency,[12],inactive
same,outcome,[13],inactive
same,Potency,[16],inactive
same,Potency,[14],inactive
same,outcome,[17],inactive
